# Measured values taken from the supplement of paper PMC8728848.
# Only a selection was taken, and the strongest signals are over-represented in it overall.
# B1: FliD (Clostridium difficile) (protein)
# chain: MSSISPVRVTGLSGNFDMEGIIEASMIRDKEKVNKAKQDQQIVKWKQEIYRDIIKESKNLYDKYLNGDSPNSITNKKAYSATRITSSDESIIVAKGSAGAEKINYQFAVSQMAEPAKVTIKLNSSDPIVQQFPPNASGASSLNIGGVNIPISEQDTTSTIVSKINSLCADNDIRASYSEMTGELIISRKQTGSSSDIDLKVIGNDSLAGQIASDNGITFTTDASGTKSAVVYGKNLEADVTDDQGRVTHISKEQNSFKIDNIDYNVNSKGSAKLVSVTDTEEATKNMKAFVDDYNALMDKVYGLVTTKKSKDYPPLTDEQKDDMTTEEIEKWEKKAKEGILRNDDELRAFVEDIQSMFFGDADTIIALRKLGISEHENYNKKGQISFNADTFSKALIDDSDKVYKALAGYSSNYDDKGMFEKLKKIVFEYSGSSASKLTKKAGMENSSSASQNVYSKQIAEQERNISRLVEKMNDKEKRLYAKYSALESLLNKYSSQMNYFSQAQGN
# Experiments:
# Assay in all cases: glycan array binding signal (z-score within array); higher = stronger binding
# Conditions in all cases: glycan notation: IUPAC condensed, linker removed
# [1] = target: Fuc(a1-2)Gal(b1-3)[Fuc(a1-4)]GlcNAc(b1-2)Man(a1-3)[Fuc(a1-2)Gal(b1-3)[Fuc(a1-4)]GlcNAc(b1-2)Man(a1-6)]Man(b1-4)GlcNAc(b1-4)[Fuc(a1-6)]GlcNAc(b1-4)[Fuc(a1-6)]GlcNAc
# Summary of the method: (§1)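 The Consortium for Functional Glycomics database supplied 3228 glycan arrays, of which those lacking an available protein sequence were dropped. The binding signal, a within-array Z-score, was averaged across arrays of the same protein sequence and across linkers. Negative scores can be read as non-binding.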
# [2] = target: Fuc(a1-2)Gal(b1-4)[Fuc(a1-3)]GlcNAc(b1-2)Man(a1-3)[Fuc(a1-2)Gal(b1-4)[Fuc(a1-3)]GlcNAc(b1-2)Man(a1-6)]Man(b1-4)GlcNAc(b1-4)[Fuc(a1-6)]GlcNAc
# Summary of the method: as §1
# [3] = target: Fuc(a1-2)[Gal(a1-3)]Gal(b1-3)GlcNAc
# Summary of the method: as §1
# [4] = target: Fuc(a1-2)[GalNAc(a1-3)]Gal(b1-4)GlcNAc
# Summary of the method: as §1
# [5] = target: Fuc(a1-3)[Gal(b1-4)]GlcNAc(b1-2)Man(a1-3)[Fuc(a1-3)[Gal(b1-4)]GlcNAc(b1-2)Man(a1-6)]Man(b1-4)GlcNAc(b1-4)GlcNAc
# Summary of the method: as §1
# [6] = target: Gal(a1-3)Gal(b1-3)GlcNAc
# Summary of the method: as §1
# [7] = target: Gal(a1-3)Gal(b1-4)GlcNAc(b1-2)Man
# Summary of the method: as §1
# [8] = target: Gal(a1-4)Gal(b1-4)GlcNAc
# Summary of the method: as §1
# [9] = target: Gal(a1-4)GlcNAc
# Summary of the method: as §1
# [10] = target: Gal(b1-2)Gal
# Summary of the method: as §1
# [11] = target: Gal(b1-3)Gal
# Summary of the method: as §1
# [12] = target: Gal(b1-3)Gal(b1-4)GlcNAc
# Summary of the method: as §1
# [13] = target: Gal(b1-3)GlcNAc(a1-6)Gal(b1-4)GlcNAc
# Summary of the method: as §1
# [14] = target: Gal(b1-3)GlcNAc(b1-2)Man(a1-3)[Gal(b1-3)GlcNAc(b1-2)Man(a1-6)]Man(b1-4)GlcNAc(b1-4)[Fuc(a1-6)]GlcNAc
# Summary of the method: as §1
# [15] = target: Gal(b1-3)GlcNAc(b1-6)Gal(b1-4)GlcNAc
# Summary of the method: as §1
# [16] = target: Gal(b1-4)GlcNAc(b1-2)Man(a1-6)Man(b1-4)GlcNAc(b1-4)GlcNAc
# Summary of the method: as §1
# [17] = target: Gal(b1-4)GlcNAc(b1-2)[Gal(b1-4)GlcNAc(b1-4)]Man(a1-3)[Gal(b1-4)GlcNAc(b1-2)Man(a1-6)]Man(b1-4)GlcNAc(b1-4)GlcNAc
# Summary of the method: as §1
# [18] = target: Gal(b1-4)GlcNAc(b1-2)[Gal(b1-4)GlcNAc(b1-6)]Man(a1-6)[Gal(b1-4)GlcNAc(b1-2)Man(a1-3)]Man(b1-4)GlcNAc(b1-4)[Fuc(a1-6)]GlcNAc
# Summary of the method: as §1
# [19] = target: Gal(b1-4)GlcNAc(b1-3)Gal(b1-3)GlcNAc
# Summary of the method: as §1
# [20] = target: Gal(b1-4)GlcNAc(b1-3)Gal(b1-4)GlcNAc(b1-2)Man(a1-3)[Gal(b1-4)GlcNAc(b1-3)Gal(b1-4)GlcNAc(b1-2)Man(a1-6)]Man(b1-4)GlcNAc(b1-4)[Fuc(a1-6)]GlcNAc
# Summary of the method: as §1
# [21] = target: Gal(b1-4)GlcNAc(b1-3)Gal(b1-4)GlcNAc(b1-3)Gal(b1-4)GlcNAc(b1-3)Gal(b1-4)GlcNAc(b1-2)Man(a1-3)[Gal(b1-4)GlcNAc(b1-3)Gal(b1-4)GlcNAc(b1-3)Gal(b1-4)GlcNAc(b1-3)Gal(b1-4)GlcNAc(b1-2)Man(a1-6)]Man(b1-4)GlcNAc(b1-4)[Fuc(a1-6)]GlcNAc
# Summary of the method: as §1
# [22] = target: Gal(b1-4)GlcNAc(b1-3)Gal(b1-4)GlcNAc(b1-3)Gal(b1-4)GlcNAc(b1-3)Gal(b1-4)GlcNAc(b1-3)Gal(b1-4)GlcNAc(b1-2)Man(a1-3)[Gal(b1-4)GlcNAc(b1-3)Gal(b1-4)GlcNAc(b1-3)Gal(b1-4)GlcNAc(b1-3)Gal(b1-4)GlcNAc(b1-3)Gal(b1-4)GlcNAc(b1-2)Man(a1-6)]Man(b1-4)GlcNAc(b1-4)GlcNAc
# Summary of the method: as §1
# [23] = target: Gal3S(b1-3)GalNAc
# Summary of the method: as §1
# [24] = target: Gal3S(b1-4)Glc
# Summary of the method: as §1
# [25] = target: Gal3S(b1-4)Glc6S
# Summary of the method: as §1
# [26] = target: Gal3S6S(b1-4)GlcNAc
# Summary of the method: as §1
# [27] = target: Glc(a1-4)Glc
# Summary of the method: as §1
# [28] = target: GlcNAc(b1-3)Fuc
# Summary of the method: as §1
# [29] = target: GlcNAc(b1-4)Gal(b1-4)GlcNAc
# Summary of the method: as §1
# [30] = target: Kdn(a2-3)Gal(b1-4)Glc
# Summary of the method: as §1
binder,measurement,setting,value
B1,glycan array binding signal (z-score),[1],-0.156
same,glycan array binding signal (z-score),[2],-0.162
same,glycan array binding signal (z-score),[3],1.88
same,glycan array binding signal (z-score),[4],-0.235
same,glycan array binding signal (z-score),[5],-0.161
same,glycan array binding signal (z-score),[6],12.1
same,glycan array binding signal (z-score),[7],-0.211
same,glycan array binding signal (z-score),[8],-0.161
same,glycan array binding signal (z-score),[9],1.22
same,glycan array binding signal (z-score),[10],1.49
same,glycan array binding signal (z-score),[11],-0.262
same,glycan array binding signal (z-score),[12],-0.236
same,glycan array binding signal (z-score),[13],-0.181
same,glycan array binding signal (z-score),[14],-0.117
same,glycan array binding signal (z-score),[15],0.007
same,glycan array binding signal (z-score),[16],-0.233
same,glycan array binding signal (z-score),[17],-0.254
same,glycan array binding signal (z-score),[18],-0.222
same,glycan array binding signal (z-score),[19],-0.084
same,glycan array binding signal (z-score),[20],1.44
same,glycan array binding signal (z-score),[21],1.2
same,glycan array binding signal (z-score),[22],-0.072
same,glycan array binding signal (z-score),[23],0.678
same,glycan array binding signal (z-score),[24],3.41
same,glycan array binding signal (z-score),[25],1.24
same,glycan array binding signal (z-score),[26],-0.201
same,glycan array binding signal (z-score),[27],-0.054
same,glycan array binding signal (z-score),[28],-0.089
same,glycan array binding signal (z-score),[29],-0.232
same,glycan array binding signal (z-score),[30],-0.172
